In PubChem BioAssay AID2514 (National Center for Advancing Translational Sciences (NCATS), 2010):
Inconclusive results are not listed. Calls of active or inactive are those of the source. The call rests on the fitted dose curve; in most records, active means well fitted activation curve with a large enough effect; inconclusive means small, poorly fitted or top-dose-only effect; inactive means no such curve, though single readings can be large or run the other way.

Assay: Confirmation Concentration-Response Assay for Enhancers of SMN2 Splice Variant Expression for Probe SAR
Conditions: HEK293 SMN2 exon7 splicing luciferase reporter, luminescence
From the text: NIH Chemical Genomics Center [NCGC] NIH Molecular Libraries Probe Production centers Network [MLPCN] MLPCN Grant: R03 MH084179-01 Assay Submitter (PI): Elliot Androphy NCGC Assay Overview: Spinal muscular atrophy (SMA) is caused by insufficient levels of the survival motor neuron protein SMN. The SMN locus on chromosome 5q13 contains two inverted copies of SMN called SMN1 and SMN2 which are 99% identical at the amino acid level. SMN1 is a fully functional protein and SMN2 skips exon 7 90% of the time. Skipping of exon 7 produces non-functional protein product. 10% of the SMN2 protein includes exon 7 and is fully functional. In the SMA disease state, mutations in the SMN1 locus are the cause of the disease state. Because only 10% of SMN2 is of the fully functional form, it is not sufficient to overcome the deficiency produced by the loss of the SMN1 product. A therapy that either increase the amount of SMN2 product made or to increase the inclusion of exon 7 has been proposed for the treatment of SMA. We have designed an assay to identify small molecules that can increase the amount of functional SMN2 product by appending a luciferase reporter gene after the native SMN2 gene, such that inclusion of exon 7 in the expressed product places the luciferase sequence in frame, thus generating functional luciferase enzyme. […]

Brc1ccc(-c2csc(N3CCCCC3)n2)cc1
Potency: 13.7 µM (active)
